# Data reported in PubChem BioAssay AID1347417 (National Center for Advancing Translational Sciences (NCATS), 2020).
# The campaign covered roughly 120,000 compounds. About 5,300 (4.4%) were called active. Where a call stands in place of a potency, no number is given. Not shown: some 22% with an inconclusive outcome. The call rests on the fitted dose curve; in most records, active means well fitted inhibition curve with a large enough effect; inconclusive means small, poorly fitted or top-dose-only effect; inactive means no such curve, though single readings can be large or run the other way. The sample as a whole holds a higher share of actives than the screen did.
# Assay: qHTS Primary assay for Inhibitors of Plasmodium falciparum Dd2 growth in vitro; further: nearly all actives have a fitted effect of over 65% in size
# Details: P. falciparum Dd2 growth, SYBR Green, 72 h; series mostly up to 28.9 µM
# How it was run: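 Readout: SYBR Green fluorescence, 485 nm excitation, 535 nm emission, after ~16 h lysis at 37C. Before that, Dd2-infected red cells (2.5% hematocrit) grew 72 h with compound, 29 uM top final concentration.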
# Potency means the concentration at half of the fitted maximal effect.
row,SMILES,Potency
1,COc1ccc(C(=O)N2CCc3nc(C(C)C)nc(-c4ccc(Cl)cc4)c3CC2)cc1,11.2 µM (active)
2,NC(=O)c1cccc(-c2ccc3c(n2)CN(Cc2ccc(C(F)(F)F)cc2)C(=O)CO3)c1,inactive
3,Cc1cnc(CCNC(=O)Nc2ccccc2F)n1C1CCC1,4.47 µM (active)
4,O=Cc1cccc(-c2cc(F)cc(F)c2)c1,inactive
5,CN(C)C(=O)c1cccnc1N1CC2CC(C1)[C@H]1CCCC(=O)N1C2 (some centres undefined),inactive
6,COc1ccc(N2CC(c3noc(-c4ccc(C(C)(C)C)cc4)n3)CC2=O)cc1 (centres undefined),inactive
7,Cc1nn2c(c1-c1ccnn1C(C)C)N(C(=O)c1ccc(Oc3ccccc3)cc1)CCC2,inactive
8,CCOCCOC1CCN(C(=O)Cc2cccc(OC)c2)CC1,inactive
9,CCS(=O)(=O)N1CCCN(C(=O)C2CC2)C(c2ccccc2)CC(=O)NCC1 (centres undefined),inactive
10,CCOC(=O)C1CCCN(C(=O)Cc2ccc(N(Cc3cccc(F)c3)C(=O)c3ccco3)cc2)C1 (centres undefined),3.98 µM (active)
11,CCc1ccccc1NC(=O)c1cnn(-c2ccc(F)cc2)c1C1CCNCC1,inactive
12,CCCCNC(=O)C1CCN(C(=O)c2nnn3c2COC(c2ccc(C)cc2)C3)CC1 (centres undefined),inactive
13,CCOc1ccccc1CNC(=O)c1ccc2c(c1)nc1n2CCC(C)C1 (centres undefined),inactive
14,CNC(=O)CCC[C@H]1NC[C@@H]2CCCN3CCC[C@H]1[C@H]23,inactive
15,CCc1nc2ccc(C(=O)N3CCN(c4cccc(Cl)c4)CC3)cc2nc1CC,inactive
16,CN(CC(=O)N1CCCC(Cc2nncn2-c2ccccc2)C1)S(=O)(=O)c1cccs1 (centres undefined),inactive
17,NCC(=O)N1Cc2ccccc2CC2(CCCCN2CC2CCOCC2)C1 (centres undefined),inactive
18,O=[S+]([O-])(c1ccc(Br)cc1)c1nnn2c1nc(NC1CC1)c1ccccc12,inactive
19,CC(C)c1nc(CNC(=O)c2ccc(N(C)C)nc2)no1,inactive
20,COCCn1nc2n(c1=O)CCN(C(=O)c1ccco1)CC2,inactive
21,CCOc1ccc(-n2nc3ccc(NC(=O)c4ccc(OC)c(Cl)c4)cc3n2)cc1,inactive
22,O=C(NC1CCCN(c2cc(-c3ccc(Cl)cc3)[nH]n2)C1)c1ccncc1 (centres undefined),inactive
23,O=C(NCc1ccco1)N1CC2CC(C1)[C@H]1CCCC(=O)N1C2 (some centres undefined),inactive
24,O=C1CC2(CCN(C(=O)CCn3ccccc3=O)C2)C(=O)N1 (centres undefined),inactive

row,SMILES,Potency
1,CCn1cnnc1CC1CCN(C(=O)C2CCN(Cc3nc(-c4cccc(C)c4)oc3C)CC2)CC1,3.16 µM (active)
2,COc1ccccc1N1CCN(C(=O)c2ccccc2-c2ncc[nH]2)CC1=O,inactive
3,Cc1c(NS(=O)(=O)c2ccc(Cl)cc2)c(=O)n(-c2ccccc2)n1C,inactive
4,COc1ccc(CNC(=O)c2ccc3c(O)c(S(=O)(=O)c4ccccc4)c(=O)[nH]c3c2)cc1,inactive
5,CC(C)c1noc(-c2cn(C3CCN(C(=O)c4cccc(C#N)c4)CC3)nn2)n1,inactive
6,CSc1nc(-c2ccc(F)cc2)nc2c1Cc1c(CO)cnc(C)c1O2,inactive
7,CC1(C)[C@H](Cc2cc(CCO)on2)C[C@@H]1NCC1CC1,inactive
8,CCCC1c2nccn2CCCN1C(=O)c1ccc(OC)nc1 (centres undefined),inactive
9,COc1ccc(CN2CCOc3nc(-c4cc(F)cc(OC)c4)ncc3C2=O)cc1,inactive
10,COC[C@@H]1[C@H](NC(=O)C2CCN(C(=O)c3ccncc3)CC2)[C@@H]2CCO[C@H]12,inactive
11,Fc1ccc(CN2CC[C@H](c3nnc(-c4ccccc4F)o3)C2)cc1,inactive
12,CCOc1ccccc1N(CC)C(=O)Nc1cn(C)c(=O)c2ccccc12,inactive
13,O=C(NC1CCN(Cc2ccccc2)CC1)c1ccc(Cn2c(=O)c3ccccc3n(Cc3cccc(F)c3)c2=O)cc1,7.94 µM (active)
14,CCC(=O)N1N=C(c2ccc(OC)cc2)CC1c1cn(-c2ccccc2)nc1-c1cccs1 (centres undefined),11.2 µM (active)
15,Fc1ccc(OCc2nc(C3CCNCC3)no2)cc1,inactive
16,Cc1ccc([C@@H]2CN(C(=O)c3ccco3)[C@@H]3C4CCN(CC4)[C@@H]32)cc1,inactive
17,CCc1ccc(NC(=O)c2cnc3c(-c4ccccc4)c(C)nn3c2C)cc1,inactive
18,Cc1nn2c(c1-c1ccccc1-c1ccccc1)N(C(=O)CN1CCOCC1)CCC2,inactive
19,COc1cccc(CNCc2c(C(=O)O)n(Cc3ccc(C)cc3)c3cc(C)ccc23)c1OC,10 µM (active)
20,COc1cccc(CN2CCN(Cc3ncccc3C)CC2)c1O,inactive
21,COc1ccc(N2CCC(NC(=O)c3ccc4[nH]ccc4c3)C2=O)cc1 (centres undefined),inactive
22,CCOC(=O)N1CCC(N2CCN(c3cc(C(C)C)nc(C)n3)CC2)CC1,inactive
23,CCOc1ccccc1C(=O)N1CCC2(CC1)CN(C(C)=O)CC2COC (centres undefined),inactive
24,O=C1NC(=NC2CCCCC2)C2(CCCN(S(=O)(=O)c3cccs3)C2)N1c1cc(F)cc(F)c1 (centres undefined),inactive

row,SMILES,Potency
1,COc1ncccc1Nc1ncc(-c2ccccc2)c2c1OCC2,inactive
2,CCC1Oc2ccc(NC(=O)c3cccs3)cc2CN(Cc2ccc(F)cc2)C1=O (centres undefined),inactive
3,COc1ccc(-c2cc3c(nc2-c2ccccc2)nc(C(=O)NCCN(C)C)n3C)cc1OC,3.98 µM (active)
4,COc1ccc2[nH]c3c(c2c1)CCN(C)C31CCN(C(=O)c2ccoc2)CC1,inactive
5,NS(=O)(=O)c1ccc(F)c(C(=O)NCc2ccc3nonc3c2)c1,inactive
6,Cc1ccc2c(c1)N1C(=O)OC[C@@H]1CCN(C(=O)c1ccnc(Cl)c1)C2,inactive
7,O=C([C@@H]1CCCN1C1CCNCC1)N1CCN(Cc2cccnc2)CC1,inactive
8,COc1ccc(-c2nc(C(C)C)nc3c2CN(C(=O)c2ccc(C(F)(F)F)cc2)CC3)cc1,inactive
9,Cc1ccc(Cl)cc1N(C)C(=O)C1CCCN(c2ncnc3onc(-c4ccc(F)cc4)c23)C1 (centres undefined),8.91 µM (active)
10,CCC(=O)N1CCc2c(sc3ncnc(NCc4cccnc4)c23)C1,inactive
11,Cc1noc(-c2cn(C3CCN(C(=O)c4ccoc4)CC3)nn2)n1,inactive
12,O=C(NCc1ccncc1)C1CN(S(=O)(=O)c2cccnc2)CC12CCOCC2 (centres undefined),inactive
13,CC1=C[C@@H](CC#N)[C@H](C(C)C)C[C@H]1CC(=O)N1CCN(C)CC1,inactive
14,c1cc(CN2CCCCCC2)cc(-c2nc(C3CCOC3)no2)c1 (centres undefined),8.91 µM (active)
15,CC(C)c1ccc(NC(=O)c2cc(S(=O)(=O)N3CCc4ccccc4C3)ccc2F)cc1,inactive
16,COc1ccccc1-c1cc(C(F)(F)F)nc(S(=O)(=O)CCCC(=O)Nc2cc(C)ccc2O)n1,inactive
17,Cc1nn2c(c1-c1ccnn1C(C)C)N(CC1CCOCC1)CCC2,inactive
18,O=C(NCc1ccccc1)c1cnc2n1CCN(Cc1c[nH]c3ccccc13)CC2,inactive
19,COc1ccc(S(=O)(=O)c2c(Nc3ccc(C)cc3)sc(C(=O)c3ccc(C)cc3)c2N)cc1,10 µM (active)
20,COc1ccc(C(=O)N[C@H](c2cnn(C)c2)C2CC(O)C2)c(F)c1F (some centres undefined),inactive
21,CCCC(=O)N1CCC(N2C(=O)C(O)C23CCCCC3)CC1 (centres undefined),inactive
22,Cc1noc(C)c1[S+](=O)([O-])N1CCCCC12Cc1ccccc1NC2=O (centres undefined),inactive
23,COC[C@H]1CCCN1Cc1nc(C2(O)CCN(C(=O)C3CCOCC3)CC2)cs1,inactive
24,c1ncc(CN2CCn3c(nnc3C3CCCNC3)C2)s1 (centres undefined),inactive

row,SMILES,Potency
1,OCc1ccc(-c2cc(-c3cccnc3)c3cncn3c2)cc1,inactive
2,CCOc1ccc(C(=O)Nc2ccc3nc4c(c(Nc5ccccc5OC)c3c2)CCCC4)cc1,11.2 µM (active)
3,CN(C)c1ccc(NC(=O)CSc2nc(-c3ccco3)cc(C(F)(F)F)n2)cc1,inactive
4,COc1cc2[nH]c(=O)n(Cc3ccc(C(=O)NCc4ccc(C)cc4)cc3)c(=O)c2cc1OC,inactive
5,CCOc1ccccc1N(CC)C(=O)c1cc2ccc3cccnc3c2[nH]1,12.6 µM (active)
6,CC1CCCN(c2cc3c(cc2F)c(=O)c(S(=O)(=O)c2cccc(Cl)c2)cn3Cc2ccccc2)C1 (centres undefined),inactive
7,Cc1ccc2nc3n(c2c1)[C@@H](CNC(=O)c1ccc(C#N)cc1)COC3,inactive
8,COc1ccc(C2=NOC3(CCCN([S+](=O)([O-])c4ccccc4)C3)C2)cc1 (centres undefined),inactive
9,O=C(c1cn2ccsc2n1)N1CCn2nc(C(O)c3ccccc3)cc2C1 (centres undefined),inactive
10,CCN(CC)c1ccc(NC(=O)CN2CCN(CC(=O)Nc3ccc(Cl)cc3)CC2)cc1,8.91 µM (active)
11,COc1ccc(CCC(=O)NCc2ccc3c(c2)CCN3C(=O)c2ccc(F)cc2)cc1,4.47 µM (active)
12,CCOc1ccccc1C(=O)N[C@@H]1CN(c2ncccn2)C[C@H]1CO,inactive
13,Cc1ccc(NC(=O)N2CCC(OC3CCN(S(C)(=O)=O)CC3)CC2)cc1F,0.447 µM (active)
14,Cc1cn2nc(C(=O)N3CCC(NC(=O)CCc4ccccc4)CC3)cc2c(=O)[nH]1,14.1 µM (active)
15,CCOc1cc(=O)n2c(c1C(=O)Nc1ccc(F)cc1F)CCCC2,inactive
16,CN(C)c1ccc(C(=O)N[C@H]2C[C@H]3C(=O)NC[C@@H](CCC(=O)N4CCCCC4)N3C2)cc1,inactive
17,O=C(NC1CCCCC1)N1C[C@@H]2C[C@H](C1)c1c(NS(=O)(=O)c3ccccc3)ccc(=O)n1C2,inactive
18,CC(=O)NCCC(=O)N1Cc2ccccc2CC2(CCCCN2CC2CCNC2)C1 (centres undefined),inactive
19,NS(=O)(=O)c1ccc(NC(=O)COc2ccc(S(=O)(=O)NC3CCCCC3)cc2)cc1,inactive
20,CC(C)c1ccc(N2C(=O)N[C@@H]3CCN(C(=O)c4ccc(C(C)(C)C)cc4)[C@@H]3C2=O)cc1,inactive
21,COc1ccc(S(=O)(=O)c2cn(C)c3cc(N4CCCCC4)c(F)cc3c2=O)cc1,8.91 µM (active)
22,CC1=C[C@@H](CN2CCC(O)CC2)[C@H](C(C)C)C[C@H]1Cc1nnc(-c2ccccc2F)o1,8.91 µM (active)
